Laboratory results published in PubChem BioAssay AID2549 (National Center for Advancing Translational Sciences (NCATS), 2010).
Several values for one entry are separate records, joined by “and”; a condition that tells them apart may be missing. Identical values can stand only once. About 1,300 (0.54%) of roughly 240,000 compounds were called active. Not shown: some 1% with an inconclusive outcome. The call rests on the fitted dose curve; in most records, active means well fitted inhibition curve with a large enough effect; inconclusive means small, poorly fitted or top-dose-only effect; inactive means flat fitted curve, though single readings scatter. This excerpt belongs to a sample that is enriched for actives. More than one record can exist for a structure, and the calls need not agree.
Further: nearly all actives have a fitted effect of over 30% in size.
Potency means the concentration at half of the fitted maximal effect.
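Wherever activity, negative = inhibition is given: plate controls were vehicle for no effect and no enzyme for full effect.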

These molecules were tested against ATP-dependent DNA helicase Q1 (Homo sapiens) (UniProt P46063) (assay: qHTS Assay for Inhibitors of RecQ-Like Dna Helicase 1 (RECQ1)). Details: RECQ1 DNA unwinding, red fluorescence kinetic read; series mostly up to 57.3 µM; activity, negative = inhibition: at the top concentration.
ATP-dependent DNA helicase Q1 (Homo sapiens), sequence (P46063 whole entry, looked up): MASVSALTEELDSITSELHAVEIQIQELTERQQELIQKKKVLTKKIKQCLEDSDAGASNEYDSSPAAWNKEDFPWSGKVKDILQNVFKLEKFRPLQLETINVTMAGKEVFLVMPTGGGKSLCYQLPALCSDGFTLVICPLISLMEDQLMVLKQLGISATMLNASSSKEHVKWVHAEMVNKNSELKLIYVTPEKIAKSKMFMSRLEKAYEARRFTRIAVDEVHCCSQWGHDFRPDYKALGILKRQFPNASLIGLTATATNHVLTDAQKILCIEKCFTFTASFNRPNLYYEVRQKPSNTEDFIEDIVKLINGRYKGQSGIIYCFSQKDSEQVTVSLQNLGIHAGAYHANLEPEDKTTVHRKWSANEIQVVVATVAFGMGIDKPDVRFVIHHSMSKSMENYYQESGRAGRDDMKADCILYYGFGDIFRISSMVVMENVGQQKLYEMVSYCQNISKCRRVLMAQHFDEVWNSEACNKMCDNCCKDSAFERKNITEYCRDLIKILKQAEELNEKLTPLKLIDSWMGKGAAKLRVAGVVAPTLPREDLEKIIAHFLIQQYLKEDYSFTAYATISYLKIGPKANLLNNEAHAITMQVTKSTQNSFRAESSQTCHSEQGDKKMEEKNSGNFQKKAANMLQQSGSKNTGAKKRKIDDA
Excerpt: Survival of cells and the faithful propagation of the genome depend on elaborate mechanisms of detecting and repairing DNA damage. Treatment of advanced cancer relies on radiation therapy or chemotherapy, which kill cancer cells by causing extensive DNA damage. It is often found, that cancer cells develop resistance to therapy through enhanced activity of DNA repair functions; this has led to an increased interest in developing drugs that interfere with DNA repair, which could sensitize cancer cells to conventional therapy.
This validation qHTS assay pertains to human RECQ1, which is important in resolving abnormal DNA structures formed during replication or homologous recombination. Shutting down the expression of RECQ1 leads to chromosomal instability and higher radiation sensitivity in cultured cells.
The validation assay was a fluorescence quenching based kinetic qHTS for RECQ1 Helicase DNA unwinding. The activity was measured as ATP-dependent separation of a 20-bp DNA duplex extended by 30-nt single-stranded tails (forked duplex). The forked DNA substrate was tagged with rhodamine fluorophore (carboxytetramethyl rhodamine, TAMRA) and BHQ-2 (Black Hole Quencher 2) dark quencher. Strand separation results in an increase in the fluorescence of TAMRA (excitation 525 nm, emission 598 nm). This substrate construct operates in a red-shifted region where very few compound library members have been noted to fluoresce (PubChem AIDs 593 and 594). An additional feature of the assay is the inclusion of 2.5 ug/ml poly (dIdC), to reduce interference by compounds such as DNA intercalators, a major source of false inhibitors.
Opher Gileadi, Structural Genomics Consortium, University of Oxford
Screening Center PI: Austin, C.P.
Screening Center: NIH Chemical Genomics Center [NCGC]
Three uL of reaction buffer (25 mM Tris-HCl (pH 8.0), 5 mM NaCl, 2 mM MgCl2, 1mM DTT, 0.01% Tween- 20, and 2.5 ug/ml poly(dI-dC), including enzyme (50 nM RECQ1T1), were dispensed into a 1536-well Greiner black assay plate via solenoid-valve based nanoliter dispensers. Compounds (23 nl each in columns 5-48) and control (23 nl each in column 2 as dose-response) were transferred via a Kalypsys pintool equipped with a 1536-pin array. The plates were incubated for 15 min at room temperature, and then 1 ul of substrates (200 nM DNA and 2 mM ATP, final concentrations) was added to start the reaction. The plate was transferred into a ViewLux high-throughput CCD imager where the reaction progress was measured in a discontinuous kinetic mode (two reads spaced 2 hours apart, with intermediate room temperature incubation of the covered assay plate) by using standard red-fluorescence optics (excitation filter 525 nm, emission filter 598 nm). Enzyme-free and vehicle (DMSO) controls were included for signal normalization.
O=C1NC(=O)N(CCc2ccc(F)cc2)C(=O)/C1=C/C=C/c1ccccc1 was tested, and the “activity, negative = inhibition” value was -7.01% (inactive).
O=C1NC(=O)N(Cc2ccco2)C(=O)/C1=C\c1ccc(-c2ccc(F)cc2)o1 was tested, and the Potency was 25.1 µM (active).
In the case of CC(C)CC(C)Nc1ccc(Nc2ccccc2)cc1 (stereo unspecified), the “activity, negative = inhibition” value is reported as -4.48% (inactive).
With N#CC(C#N)=Cc1cc(O)c(O)c([N+](=O)[O-])c1 the Potency was 31.6 µM (active).
With CCN(CC)c1nc(C)cc(OP(=S)(OC)OC)n1 the “activity, negative = inhibition” value was -4.04% (inactive).
In the case of O=C1CC(=O)N(Cc2ccccc2)C(=O)N1CCCCCCN1C(=O)CC(=O)N(Cc2ccccc2)C1=O, the Potency is reported as 7.94 µM (active).
In the case of O=C(CN1CCCC1=O)NCCc1ccccc1, the “activity, negative = inhibition” value is reported as 3.98% (inactive).
For CC(C)(C)c1ccc(CN2C(=O)CN=C(c3ccccc3)c3ccccc32)cc1, the “outcome” value was “inactive”.
For CO[C@H]1[C@@H](O)[C@@H](C)O[C@H](O[C@H]2[C@H](Oc3cccc4c(O)c5c(=O)oc6ccc(C)c7c(=O)oc(c34)c5c67)O[C@H](C)[C@H](O)[C@@H]2O)[C@@H]1O, the “activity, negative = inhibition” value was -27% (inactive).
For COc1cccc(N2C(=O)NC(=O)/C(=C\c3ccc([N+](=O)[O-])s3)C2=O)c1, the Potency was 22.4 µM (active).
In the case of Cc1c(C(=O)O)cccc1-n1c(C)cc(/C=C2\C(=O)NC(=O)N(c3ccc4c(c3)OCO4)C2=O)c1C, the “activity, negative = inhibition” value is reported as -6.31% (inactive).
In the case of CCCCCCCCCCCCN=C(N)N, the “activity, negative = inhibition” value is reported as -3.44% (inactive).
For CCCN(C/C=C/I)C1CCc2ccc(O)cc2C1 (stereo unspecified), the “activity, negative = inhibition” value was 16.7% (inactive).
In the case of ClCCBr, the “activity, negative = inhibition” value is reported as -7.43% (inactive).
With CC(C)(Cc1c[nH]c2ccc(Cl)cc12)NCCOc1ccccc1OCC1CC1 the Potency was “inactive”.
With CC(=O)[O][Sn]([c]1ccccc1)([c]1ccccc1)[c]1ccccc1 the “activity, negative = inhibition” value was -18.8% (inactive).
CN(C)C[C@H]1CCCC[C@]1(O)c1cccc(O)c1 was tested, and the “activity, negative = inhibition” value was -4.76% (inactive).
For O=C(OCC1O[C@@H](OC(=O)c2cc(O)c(O)c(O)c2)[C@@H](OC(=O)c2cc(O)c(O)c(O)c2)[C@@H](OC(=O)c2cc(O)c(O)c(O)c2)[C@@H]1OC(=O)c1cc(O)c(O)c(O)c1)c1cc(O)c(O)c(O)c1 (stereo partly specified), the Potency was 0.112 µM (active).
For C=CCN1CCC2(C)c3cc(O)ccc3CC1[C@@H]2C (stereo partly specified), the “activity, negative = inhibition” value was -14.3% (inactive).
For CC(C)(C)C(O)(CCc1ccc(Cl)cc1)Cn1cncn1 (stereo unspecified), the “activity, negative = inhibition” value was -5.08% (inactive).
O=C1CCc2cccc3c2N1CC3 was tested, and the “activity, negative = inhibition” value was -9.06% (inactive).
For C[C@@H]1C[C@H]2CC[C@H](O2)[C@H](C)C(=O)O[C@@H](C)C[C@@H]2CC[C@@H](O2)[C@@H](C)C(=O)O[C@H](C)C[C@H]2CC[C@H](O2)[C@H](C)C(=O)O[C@@H](C)C[C@@H]2CC[C@@H](O2)[C@@H](C)C(=O)O1, the “activity, negative = inhibition” value was -2.94% (inactive).
In the case of Nc1ccc(-c2ccc(N)c(N)c2)cc1N, the “activity, negative = inhibition” value is reported as -4.18% (inactive).
For CC[C@]1(O)C(=O)OCc2c1cc1n(c2=O)Cc2cc3ccccc3nc2-1, the “activity, negative = inhibition” value was -18.3% (inactive).
For CC[N+](C)(CC)CCC[n+]1c(-c2ccccc2)c2cc(N)ccc2c2ccc(N)cc21, the Potency was 11.2 µM (active) and 35.5 µM (active).
In the case of C[C@H]1C/C=C/[C@@H]2[C@@H]3O[C@]3(C)[C@@H](C)[C@H]3[C@H](Cc4ccccc4)NC(=O)[C@]32OC(=O)O/C=C/[C@](C)(O)C1=O, the “activity, negative = inhibition” value is reported as 6.24% (inactive).
CN(C)[C@@H]1C(=O)C(C(N)=O)=C(O)[C@@]2(O)C(=O)C3=C(O)c4c(O)cccc4[C@@](C)(O)C3CC12 (stereo partly specified) was tested, and the “activity, negative = inhibition” value was -0.266% (inactive).
With N#CCCCl the Potency was “inactive”.
In the case of N#Cc1cc(Br)c(O)c(Br)c1, the “activity, negative = inhibition” value is reported as 15.8% (inactive).
CCCCC#N was tested, and the “activity, negative = inhibition” value was 11.1% (inactive).
For CC(C)(c1ccc(OC[C@@H]2CO2)cc1)c1ccc(OC[C@H]2CO2)cc1, the “activity, negative = inhibition” value was -8.34% (inactive).
For CO[C@@H]1C[C@@H](C[C@H]2CC[C@H](C)[C@@H]([C@@H](C)C(=O)O)O2)O[C@]2(O[C@](C)([C@H]3CC[C@@](C)(C4OC([C@H]5O[C@@](O)(CO)[C@H](C)C[C@@H]5C)C[C@@H]4C)O3)C[C@H]2C)[C@@H]1C (stereo partly specified), the “outcome” value was “inactive”.
CN[C@@H]1C[C@H]2O[C@@](C)([C@@H]1OC)n1c3ccccc3c3c4c(c5c6ccccc6n2c5c31)C(=O)NC4 was tested, and the Potency was 35.5 µM (active) and the outcome was “inactive [at 11.5 µM]”.
In the case of C[C@]12O[C@H](C[C@@]1(O)C(=O)O)n1c3ccccc3c3c4c(c5c6ccccc6n2c5c31)CNC4=O, the “activity, negative = inhibition” value is reported as -8.07% (inactive).
With COc1ccc2[nH]cc(CCNCc3ccc(Br)cc3)c2c1 the “activity, negative = inhibition” value was -1.04% (inactive).
